Tests used:
Assay in all cases: PBM binding z-score (relative to random genomic background probes); higher = stronger binding; sequences stand for … in GC…GCGATTGACAGCGTAGAATGAAGG
[1] = system: FXR:RXRa (NR concentration 270 nM, RXRa partner concentration 90 nM)
In short: (§1)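 On custom Agilent 4×180K arrays, double-stranded probes with 34-nt variable regions carried direct-repeat seeds, single-nucleotide variants, half-site ablations or random human genomic background. Ligand-free nuclear receptor dimers were applied for 1 h, and binding was read with antibodies against each partner (one per run). Binding z-scores come from regression-normalized fluorescence, with the random background probes as reference.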

[2] = system: LXRa:RXRa (NR concentration 270 nM, RXRa partner concentration 90 nM)
In short: as §1

[3] = system: LXRa homodimer (NR concentration 270 nM)
In short: as §1

[4] = system: LXRb:RXRa (NR concentration 270 nM, RXRa partner concentration 90 nM)
In short: as §1

[5] = system: LXRb homodimer (NR concentration 270 nM)
In short: as §1

[6] = system: PPARa:RXRa (NR concentration 270 nM, RXRa partner concentration 90 nM)
In short: as §1

[7] = system: PPARg:RXRa (NR concentration 180 nM, RXRa partner concentration 90 nM)
In short: as §1

[8] = system: PPARg:RXRa 270nM:90nM, anti-RXR (NR concentration 270 nM, RXRa partner concentration 90 nM)
In short: as §1

[9] = system: PPARg:RXRa 30nM:10nM, anti-RXR (NR concentration 30 nM, RXRa partner concentration 10 nM)
In short: as §1

[10] = system: PPARg:RXRa 90nM:30nM, anti-RXR (NR concentration 90 nM, RXRa partner concentration 30 nM)
In short: as §1

[11] = system: PPARg:RXRa DBDmut IVT, anti-RXR (DBD mutation: RXRa K156A/R161A, NR concentration 270 nM, RXRa partner concentration 90 nM)
In short: as §1

[12] = system: PPARg:RXRa IVT, anti-PPARg (NR concentration 270 nM, RXRa partner concentration 90 nM)
In short: as §1

[13] = system: PPARg DBDmut:RXRa IVT, anti-PPARg (DBD mutation: PPARg1 K132A/R137A, NR concentration 270 nM, RXRa partner concentration 90 nM)
In short: as §1

[14] = system: PPARg DBDmut IVT, anti-PPARg (DBD mutation: PPARg1 K132A/R137A, NR concentration 270 nM)
In short: as §1

[15] = system: PPARg homodimer (NR concentration 180 nM)
In short: as §1

[16] = system: PXR:RXRa (NR concentration 270 nM, RXRa partner concentration 90 nM)
In short: as §1

[17] = system: PXR homodimer (NR concentration 270 nM)
In short: as §1

[18] = system: RARa:RXR (NR concentration 270 nM, RXRa partner concentration 90 nM)
In short: as §1

[19] = system: RARa homodimer (NR concentration 270 nM)
In short: as §1

[20] = system: RARb:RXRa (NR concentration 270 nM, RXRa partner concentration 90 nM)
In short: as §1

Row | Sequence | PBM binding z-score [1] | PBM binding z-score [2] | PBM binding z-score [3] | PBM binding z-score [4] | PBM binding z-score [5] | PBM binding z-score [6] | PBM binding z-score [7] | PBM binding z-score [8] | PBM binding z-score [9] | PBM binding z-score [10] | PBM binding z-score [11] | PBM binding z-score [12] | PBM binding z-score [13] | PBM binding z-score [14] | PBM binding z-score [15] | PBM binding z-score [16] | PBM binding z-score [17] | PBM binding z-score [18] | PBM binding z-score [19] | PBM binding z-score [20]
1 | GCTTGTAGATCACGGTTAAGAAAGACTAAGCTAA | -0.132 | -0.33 | -0.625 | -0.369 | -0.584 | -0.169 | -0.118 | -0.0332 | -0.114 | 0.156 | 2.32 | 1.04 | -0.32 | -0.283 | 0.0431 | -0.49 | -0.193 | -0.247 | 0.0308 | -0.178
2 | ACAGACAGGTAATGAAGGTAACTCAGGCTATCAT | 0.224 | 0.251 | 0.0515 | 0.0112 | 0.161 | 0.173 | 0.58 | -0.0336 | -0.0735 | -0.327 | -0.129 | 0.574 | 0.213 | 0.735 | 0.348 | 0.147 | 0.218 | 0.263 | 0.161 | 0.169
3 | GCATATAGGTAATACAAGGTGGAAGTCCGATTGT | 0.184 | 0.265 | -0.224 | -0.272 | -0.619 | 0.775 | 0.978 | 0.953 | 0.435 | 0.586 | 4.14 | 2.47 | 1.2 | 0.302 | -0.138 | 0.192 | 0.041 | 0.731 | 0.593 | 0.0105
4 | ACAGACACGTGATGAAGGTAACTCAGGCTATCAT | 0.135 | 0.0254 | -0.272 | 0.133 | -0.0548 | -0.111 | 0.787 | -0.012 | 0.0893 | -0.0553 | -0.318 | -0.0146 | 0.501 | 0.226 | 0.142 | -0.0986 | 0.0203 | 0.352 | 0.63 | -0.138
5 | ATCGAAAGGTCGAGATGAGTATAGAGAAAGGGAA | 3.74 | 3.2 | 0.146 | 2.54 | 0.748 | 4.2 | 2.56 | 2.97 | 0.989 | 2 | -0.278 | 1.33 | 1.47 | 1.2 | 1.05 | 2.02 | 0.117 | 2.52 | 0.436 | 3.66
6 | TCGAGTAGGTTACCAATGGGGCATACAGCTTTCT | 0.164 | 1.55 | -0.441 | 1.04 | -0.663 | 1.18 | 0.984 | 1.68 | 1.27 | 1.28 | 3.13 | 3.01 | -0.185 | -0.3 | -0.0294 | 0.327 | -0.38 | 0.453 | -0.62 | 0.89
7 | CGAACTAGGTCCAGGACAGTGAATCTCCGCACGC | -0.204 | -0.571 | -0.353 | -0.95 | -0.661 | -0.195 | 0.3 | -0.587 | -0.632 | -0.449 | 2.08 | 0.856 | -0.489 | -1.24 | -0.302 | -0.535 | -0.312 | -0.417 | -0.0938 | 0.00636
8 | AGAACGAGGCCAATGAGTTGATAGCACGGGTGGC | -0.177 | -0.455 | -0.576 | -0.817 | -0.913 | 0.0353 | 0.81 | -0.06 | -0.388 | 0.093 | 1.54 | 0.862 | 0.703 | 0.331 | -0.093 | 0.214 | 0.741 | -0.114 | 0.0259 | 0.946
9 | CCGACCGGGGCATAAGGTTACCATAAGCCAGCCC | 0.604 | 1.92 | -0.254 | 0.72 | -1.04 | 1.75 | 1.09 | 1.45 | -0.188 | 0.731 | 0.165 | 0.416 | -0.828 | -1.51 | 0.811 | 0.533 | -0.0926 | 1.79 | -0.565 | 1.8
10 | TCTGCTAGGTCAACGATGGTCAGCTCATCTGCTA | 3.56 | 2.79 | 0.0556 | 1.81 | 0.088 | 3.34 | 2.4 | 2.89 | 1.65 | 2.19 | 4 | 4.36 | 2.19 | -0.236 | 1.9 | 1.71 | -1.45 | 2.37 | -0.783 | 4.05
11 | GGAACTAGGGCAAGTTGATAGCAGAGTTTGATGG | 0.0855 | 0.0269 | 0.0494 | -0.0975 | -0.374 | 2.15 | 3.63 | 3.21 | 1.12 | 2.57 | 7.19 | 6.86 | 0.964 | 0.266 | 0.42 | 0.0404 | 0.803 | -0.0697 | -0.11 | 1.69
12 | GCGACTGGGGCATCAGCAGGTAACCATAACTTAA | -0.303 | -0.254 | -0.127 | 0.0489 | -0.791 | 0.658 | 0.905 | 0.685 | -0.0973 | 0.285 | 3.85 | 3.1 | -0.465 | -0.924 | 0.206 | -0.194 | -0.176 | 0.582 | -0.479 | 0.352
13 | ACTATTAGTTGACTTAGGGCCACCGATACGACGC | 0.803 | 0.394 | 0.324 | 0.152 | 0.713 | 0.121 | 1.07 | 0.422 | 0.18 | 0.363 | 0.373 | 0.728 | 1.68 | 1.42 | 0.408 | 0.124 | 0.0401 | 0.753 | 0.459 | 0.755
14 | AACGAAAGGTCGTGAGGTGAGTATACAGAAAGGC | 5.67 | 4.36 | 0.174 | 3.32 | -0.0859 | 5.07 | 4.41 | 4.6 | 1.54 | 3.21 | 0.775 | 2.28 | 0.36 | 0.0984 | 1.96 | 3.37 | 0.132 | 4.22 | 0.704 | 4.04

Source: the supplement of paper PMC6555819
